# Source: PubChem BioAssay AID624296 (National Center for Advancing Translational Sciences (NCATS), 2012)
# Screen size: about 350,000 compounds; about 9,900 (2.8%) were called active. Roughly 15% stayed inconclusive and do not appear here. The entries come from a sample that favours actives as a whole. Values without a mark were called inactive. Calls follow the shape of the dose curve; as a rule, active = well fitted activation curve with a large enough effect; inconclusive = small, poorly fitted or top-dose-only effect; inactive = no such curve, though single readings can be large or run the other way.
# Experiment: A quantitative high throughput screen for small molecules that induce DNA re-replication in MCF 10a normal breast cells. Also: nearly all actives have a fitted effect of over 50% in size. As to activity, positive = re-replication: % of control where 0% means no effect.
# Details: MCF 10A DNA re-replication, Hoechst nuclear intensity, 48 h; series mostly up to 46.1 µM; activity, positive = re-replication: at the top concentration
# Potency is read from the fitted curve at half-maximal effect.
SMILES,"activity, positive = re-replication",Potency
Cc1ccc(COC(=O)CN2C(=O)NC3(CCCC3)C2=O)cc1,0.31%,
COc1cc(CNCCN(C)C)ccc1OCc1c(F)cccc1Cl,6.7%,
CCOc1cc2ccccc2cc1C(=O)Nc1ccccn1,5.04%,
Cc1ccc(S(=O)(=O)N2CCN(C(=O)c3cc(S(=O)(=O)N4CCOCC4)ccc3F)CC2)cc1,9.74%,
CC[C@]12c3[nH]c4cc(CCC(=O)N(C)C)ccc4c3CCN1C(=O)[C@@H](CC(=O)NCCCN(C)C)C[C@@H]2C(=O)N1CCN(C(=O)c2ccco2)CC1,-34.4%,
S=C1SCN(CCN2CCOCC2)CN1Cc1ccccc1,5.55%,
COc1cccc(N2CCN(CC(=O)Nc3ccnn3C3CCCC3)CC2)c1,8.58%,
Cc1cc(/C=N/NC(=O)c2cccnc2)c(C)n1CC(C)C,-3.64%,
CCCc1nc2c(c(=O)c3ccccc3n2C)c(=O)n1-c1cc(C)cc(C)c1,-0.733%,
O=C(Nc1nc(-c2ccncc2)cs1)C1COc2ccccc2O1 (stereo unspecified),3.86%,
CCc1nnc(NC(=O)c2sc3nc(C)cc(COC)c3c2N)s1,12.4%,
O=C(N/N=C/c1cccnc1)c1cc2ccccc2cc1O,-15.4%,
OCCN1CCN(CCO)C1=S,-4.43%,
CCOC(=O)/C(C#N)=C/c1cn(CCC(=O)O)nc1-c1ccc(Br)cc1,18%,
COc1ccc(CNC(=O)c2ccc(NS(=O)(=O)c3ccc4[nH]c(=O)[nH]c4c3)cc2)cc1OC,-5.27%,
O=C(CCl)NNc1nc(-c2ccccc2)c2cc(Cl)ccc2n1,13.2%,
Cc1c(CC(=O)NCCCCCC(=O)O)c(=O)oc2cc3occ(-c4ccccc4)c3cc12,5.09%,
CN1CCN(c2ccc(NC(=O)c3cc(Cl)c4c(c3)OCCO4)cc2)CC1,-2.46%,
COC(C/C=C/C(=O)[C@@H](C)OCc1ccccc1)OC,,18.4 µM (active)
CSCCC(NS(=O)(=O)c1ccc(C)cc1)C(=O)N(C)CC(=O)Nc1ccccc1Br (stereo unspecified),4.3%,
Cc1ccccc1Nc1nc(N)nc(COC(=O)CCC(=O)c2ccc(F)cc2)n1,-1.07%,
Cc1ccc(S(=O)(=O)NCC(=O)NNC(=O)c2ccc(Br)cc2)cc1C,5.77%,

SMILES,"activity, positive = re-replication",Potency
CCCCNS(=O)(=O)CCNCc1ccccc1OC,-16.6%,
CC(/C=N/NC(=O)c1cc(-c2ccc3ccccc3c2)n[nH]1)=C\c1ccco1,,7.31 µM (active)
CCCCCOc1ccc(/C=C/C(=O)NCCc2nc3ccccc3[nH]2)cc1OC,,20.6 µM (active)
Cc1ccc(OCc2nc(C#N)c(N3CCCC3)o2)cc1,1.2%,
O=C(Nc1ccc(Br)cn1)c1ccc([N+](=O)[O-])cc1Cl,-1.49%,
C[C@H]1CN([C@@H](C)CO)C(=O)Cc2cc(NC(=O)Cc3ccccc3)ccc2O[C@H]1CN(C)S(=O)(=O)c1cccs1,5.07%,
COc1ccccc1/C=N/Nc1nc(C)c(C(C)=O)s1,5.97%,
Cc1c(CCC(=O)O)c(=O)oc2cc3occ(-c4ccccc4)c3cc12,-9.98%,
CC1CCc2c(sc3nc4n(c(=O)c23)CCS4)C1 (stereo unspecified),4.82%,
COC(=O)c1cc(NC(=O)Cc2ccccc2[N+](=O)[O-])ccc1Cl,-3.8%,
Cc1ccc(SCC(=O)N2CCN(c3ccc(F)cc3)CC2)cc1,-25.2%,
CCc1ccc2c(c1)C1(NN=C(c3ccccc3)S1)C(=O)N2 (stereo unspecified),,18.4 µM (active)
C[C@H](CO)N1C[C@H](C)[C@H](CN(C)C(=O)Nc2ccc(C(F)(F)F)cc2)Oc2c(NC(=O)c3ccncc3)cccc2C1=O,2.48%,
CCOC(=O)CCCCCC(=O)Nc1ccc2c(c1)CC(=O)N([C@@H](C)CO)C[C@H](C)[C@@H](CN(C)Cc1ccccc1)O2,-21.7%,
CCN(CC)S(=O)(=O)c1ccc(NC(=O)CN(c2cccc(F)c2)S(C)(=O)=O)cc1,14.2%,
CN(C)CCCN(C(=O)COc1ccccc1)c1nc2c(Cl)cccc2s1,0.434%,
CC1CCCC(NC(=O)c2cc(S(=O)(=O)N3CCCCC3)ccc2Cl)C1C (stereo unspecified),-4.65%,
COc1cc(/C=C2/C(=O)NN(c3cccc(Cl)c3)C2=O)cc(Br)c1O,-2.08%,
Cc1cc(C(=O)OCC(=O)N2C(C)CCCC2C)c2ccccc2n1 (stereo unspecified),3.65%,
O=C(Nc1ccc(Cl)cc1)c1cc2nc(C3CC3)cc(C(F)(F)F)n2n1,,16.4 µM (active)
CCOC(=O)C1=C(NC(=S)NC(=O)c2ccccc2)c2ccccc2CC1(C)C,,4.11 µM (active)
CCOC(=O)c1cnc(SCC(=O)Nc2ccccc2C(=O)OC)nc1N,16.1%,

SMILES,"activity, positive = re-replication",Potency
CCO/N=C(/C)c1c(O)cc(-c2ccccc2)n(-c2ccccc2)c1=O,,14.6 µM (active)
CCCC1=Nc2cc(C(=O)NCc3ccco3)ccc2Sc2ccccc21,,8.2 µM (active)
COc1ccc(-c2nnc(-c3ccc4ccccc4c3)o2)cc1,1.89%,
CCN(CC)CCCNC(=O)c1ccc2c(=O)n(Cc3ccc4c(c3)OCO4)c(=S)[nH]c2c1,,23.1 µM (active)
O=c1c2ccccc2[nH]c(=S)n1CCN1CCC(=C(c2ccc(F)cc2)c2ccc(F)cc2)CC1,,18.4 µM (active)
CN1C(=O)c2ccc(NC(=O)c3c(F)c(F)c(F)c(F)c3F)cc2C1=O,5.85%,
Cc1ccc(OCCOCCOc2ccc(Br)cc2/C=N\NC(=O)c2ccncc2)cc1,,20.6 µM (active)
NNC(=O)c1oc2nc(-c3ccccc3)cc(-c3ccco3)c2c1N,,20.6 µM (active)
O=C(COC(=O)/C=C/c1ccc2c(c1)OCO2)NC1CCS(=O)(=O)C1 (stereo unspecified),-8.83%,
CC1CN(C(=O)c2cc(COc3c(F)cccc3F)on2)CCN1C (stereo unspecified),-5.24%,
O=C(c1ccc(Cl)c(S(=O)(=O)N2CCCCCC2)c1)N1CCN(c2ccc(O)cc2)CC1,13.3%,
O=C(COC(=O)c1cc(S(=O)(=O)N2CCOCC2)ccc1Cl)NCCc1ccccc1,16.1%,
COc1ccc2sc(-c3ccc(S(C)(=O)=O)cc3)c(-c3ccc(C(N)=O)cc3)c2c1,,25.9 µM (active)
CCC(=O)N1CCc2cc(S(=O)(=O)NC(C(=O)N3CCc4ccccc4C3)C(C)C)ccc21 (stereo unspecified),0.327%,
COc1ccccc1C(=O)N1CC2(C)CC1CC(C)(C)C2 (stereo unspecified),5.95%,
O=C(CSc1ccc(/C=N/NC(=O)c2cccc(F)c2)o1)Nc1ccccc1,-3.18%,
CN(Cc1cccs1)C(=O)CN1C(=O)c2ccccc2S1(=O)=O,2.91%,
N#Cc1ccc(Oc2ccc(C(F)(F)F)cc2NC(=O)c2ccc(F)cc2)cc1,4.38%,
Cc1ccc2nc(N3C(=O)C(O)=C(C(=O)c4ccco4)C3c3cccc(O)c3)sc2c1 (stereo unspecified),,23.1 µM (active)
C=CC[C@@H](CC(=O)N[C@H](CO)Cc1ccccc1)C(=O)N[C@@H](COC(=O)[C@@H](CC=C)Cc1ccc(F)cc1)Cc1c[nH]c2ccccc12,3.99%,
Cc1ccc(O)c(NC(=S)NC(=O)COc2ccc(Br)cc2)c1,,20.6 µM (active)
O=C(CC(=O)c1cccnc1)c1ccccc1,1.86%,
